Results: PubChem BioAssay
Calls of active or inactive are those of the source.

Legend:
[1] = compound effects on lung adenocarcinoma cell viability – A549, calcein-AM fluorescence, 48 h, basal, profiling panel (AID 1162); details: higher = more signal
[2] = compound effects on differentiated 3T3-L1 adipocyte viability – cell-based, 3T3-L1 adipocytes, calcein-AM fluorescence, 48 h, basal, profiling panel (AID 1163); details: 3T3-L1 adipocytes viability, higher = more signal
[3] = compound effects on hepatocellular carcinoma cell viability – HepG2, calcein-AM fluorescence, 48 h, basal, profiling panel (AID 1164); details: higher = more signal
[4] = compound effects on multiple myeloma cell viability – MM1S, calcein-AM fluorescence, 48 h, basal, profiling panel (AID 1165); details: higher = more signal;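 also: viability of MM1S multiple myeloma cells under basal unstimulated conditions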
[5] = calcein-AM signal in unstimulated myeloma cells – cell-based, calcein-AM fluorescence, 48 h, PK04 Diversity Set, profiling panel (AID 1166); details: RPMI8226 myeloma viability, higher = more signal;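 also: cells grown under basal conditions without added stimulus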
[6] = JC-1 mitochondrial signal, unstimulated HepG2 cells – cell-based, JC-1 fluorescence, 24 h, 100 nL compound, profiling panel (AID 1167); details: HepG2 mitochondrial potential, higher = more signal
[7] = JC-1 mitochondrial signal, unstimulated adipocytes – cell-based, JC-1 fluorescence, 3T3-L1 adipocytes, 24 h, 100 nL compound, profiling panel (AID 1168); details: JC-1 mitochondrial fluorescence, higher = more signal, called active from +8 up or from −8 down
[8] = JC-1 mitochondrial signal, unstimulated myeloma cells – cell-based, JC-1 fluorescence, RPMI8226, 24 h, 100 nL compound, profiling panel (AID 1169); details: JC-1 mitochondrial potential fluorescence, higher = more signal
[9] = JC-1 mitochondrial signal, unstimulated MM1S myeloma – cell-based, JC-1 fluorescence, 24 h, 100 nL compound, profiling panel (AID 1170); details: MM1S mitochondrial potential, higher = more signal
[10] = resazurin metabolic signal in A549 cells – cell-based, resazurin fluorescence, 24 h, PK04 Diversity Set, profiling panel (AID 1171); details: A549 viability, higher = more signal, called active from +8 up or from −8 down
Also: test concentration not given here.

Row | Structure (SMILES) | z-score [1] | z-score [2] | z-score [3] | z-score [4] | z-score [5] | z-score [6] | z-score [7] | z-score [8] | z-score [9] | z-score [10]
1 | NC(=O)N1C(=O)C2C(C1=O)C1C=C(CCCO)C2C(c2cccs2)N1Cc1cccc(OC(F)(F)F)c1 (stereo not given) | 0.604 | 0.151 | -0.4 | -2.98 | -1.11 | -0.339 | -0.678 (inactive) | 0.146 | 1.37 | 0.48 (inactive)
2 | COCCOC(=O)N1C(=O)[C@@]2(c3cc(C#CCC(C(=O)OC)C(=O)OC)ccc31)[C@H](C(=O)N1CCc3cc(OC)c(OC)cc3C1)[C@H]1C(=O)O[C@H](c3ccccc3)[C@H](c3ccccc3)N1[C@@H]2c1ccc(OCCO)cc1 | 0.206 | 0.105 | 1.42 | -0.219 | 0.0896 | -0.781 | 0.512 (inactive) | -0.637 | -1.28 | -0.225 (inactive)
3 | C=CCC(OC(C)=O)[C@@H]1[C@@H](N(Cc2ccc(-c3cccc(C(F)(F)F)c3)o2)C(=O)c2ccc(-c3ccccc3)cc2)c2cc(OCCCO)ccc2N1C(=O)c1ccc2ccccc2n1 (stereo not given in full) | -0.157 | 0.585 | -0.474 | 0.0887 | 0.458 | 2.07 | -0.572 (inactive) | 0.378 | -0.0621 | 0.264 (inactive)
4 | CC(=O)c1ccc(C(O)C2C=CC3C(=O)N(c4ccccc4)C(=O)C3N2Nc2ccc(C#N)cc2)cc1 (stereo not given) | -0.53 | -0.292 | -0.477 | -0.262 | -0.821 | -1.19 | -1.06 (inactive) | -0.257 | -0.0349 | -0.178 (inactive)
5 | C#CCN([C@@H](Cc1ccc(O)cc1)C(=O)OC)[C@@H](/C=C/C1CC1)[C@H](O)Cc1ccccc1 | -3.21 | -0.0073 | -3.12 | -3.28 | -4.06 | -3.58 | -0.0474 (inactive) | -1.2 | -1.58 | -0.2 (inactive)
6 | COc1cc(OC)c(C(O)C2C=CC3C(=O)N(C)C(=O)C3N2NC(=O)OC(C)(C)C)cc1Br (stereo not given) | 0.521 | -0.23 | 0.25 | -0.591 | 0.442 | -1.05 | -0.0401 (inactive) | 0.0442 | 1.18 | -0.503 (inactive)
7 | COC(=O)[C@@]1(Cc2ccc(OC)cc2)[C@H]2c3cc(C(=O)N4CCCC4)n(Cc4cccc5ccccc45)c3C[C@H]2CN1C(=O)c1ccccc1 | -0.249 | -0.305 | 1.39 | -0.47 | -0.718 | 2.15 | -0.198 (inactive) | -0.427 | -1.26 | -0.506 (inactive)
8 | C[C@@H]1NC(=O)[C@@]23C(=O)N[C@@H](Cc4ccccc4)C2[C@H](C)[C@@]2(C)O[C@H]2C3/C=C/C/C=C\CNC(=O)[C@@H]2CCCN2C1=O (stereo not given in full) | -0.143 | 0.389 | -0.0552 | 0.37 | -0.0448 | -0.175 | 1.19 (inactive) | 0.632 | -0.0219 | 0.247 (inactive)
9 | CCCNC(=O)[C@@H]1c2ccccc2C(=O)N(C(C)C)[C@H]1c1ccc(CO)cc1 | 0.678 | 0.306 | 0.997 | 0.92 | -0.34 | 1.81 | 1.82 (inactive) | -0.119 | -0.695 | 0.136 (inactive)
10 | COc1ccc(CN(C2=CC[C@@]3(C(N)=O)C(=O)C(Cl)=C(Cl)C(=O)[C@@]3(C#N)C2)S(=O)(=O)c2ccc(Br)cc2)cc1 | 0.236 | 0.167 | 0.0144 | -3.34 | -1.66 | -2.16 | -0.689 (inactive) | -0.885 | -2.06 | -1.12 (inactive)
11 | COCCOC(=O)N1C(=O)[C@@]2(c3cc(C#CC4=CCCCC4)ccc31)[C@H](c1ccc(O)cc1)N1[C@H](c3ccccc3)[C@H](c3ccccc3)OC(=O)[C@H]1[C@@H]2C(=O)N1CCN(c2ncccn2)CC1 | -0.462 | -0.89 | 0.19 | 0.444 | 0.771 | 0.642 | 1.87 (inactive) | 0.736 | -0.587 | 0.0994 (inactive)
12 | COc1ccc(-c2cc3c(c(CCc4ccccc4)n2)[Si](C(C)C)(C(C)C)OC3)cn1 | 0.342 | -0.171 | -0.999 | -1.68 | -2.05 | -0.911 | -0.315 (inactive) | -0.738 | -0.24 | 2.35 (inactive)
13 | CCOC(=O)C1=CC[C@@H](c2ccccc2C(F)(F)F)N(S(=O)(=O)c2ccc(C)cc2)[C@H]1c1ccc(C#N)cc1 | -0.711 | -0.842 | -0.326 | -0.509 | -0.214 | -1.02 | -0.544 (inactive) | 0.801 | -0.81 | -0.035 (inactive)
14 | C=CCC(OC(C)=O)[C@@H]1[C@@H](N(Cc2cccc3ccccc23)C(=O)c2cccc3ccccc23)c2cc(OCCCO)ccc2N1C(=O)c1ccc(-c2ccccc2)cc1 (stereo not given in full) | -0.545 | 0.511 | 0.571 | 0.425 | 0.0712 | 1.61 | -0.632 (inactive) | 0.72 | -0.177 | -0.227 (inactive)
15 | C=CCN1C(=O)[C@@]2(O[C@@H](CCn3cc([C@H](O)c4ccccc4)nn3)[C@H]([Si](C)(C)c3ccc(OC)cc3)[C@H]2C)c2cc(N3CCC3=O)ccc21 | 0.36 | 0.977 | 0.0404 | -1.12 | -2.81 | 2.18 | 0.385 (inactive) | -1.01 | 0.219 | -1.35 (inactive)
16 | CCOC(=O)C[C@H]1[C@H](OC(=O)Cc2ccc3c(c2)OCO3)[C@@H](NC(=O)Cc2ccc(OC)cc2)c2cc(OCCCO)ccc2N1C(=O)c1ccc2ccccc2n1 | 2.47 | 0.189 | 1.37 | 0.631 | -0.577 | 1.84 | 0.929 (inactive) | 0.628 | 0.819 | -0.23 (inactive)
17 | O=C1N(Cc2ccccc2)Cc2ccccc2[C@@H]2OC(c3ccc(OCCCO)cc3)=N[C@]12CCS(=O)(=O)c1ccccc1 | 0.589 | -1.46 | 0.151 | -1.25 | -1.08 | -0.565 | 0.676 (inactive) | -1.14 | -0.156 | 0.403 (inactive)
18 | C[N+](C)(C)CCCCCCNC(=O)[C@H]1C[C@H]2C(=O)N[C@@H](Cc3ccccc3)C(=O)N2[C@H]1c1ccc(O)cc1 | -0.367 | -1.42 | 0.557 | 0.401 | 0.757 | -0.216 | 0.508 (inactive) | 0.21 | -0.79 | -0.0203 (inactive)
19 | COCCOC(=O)N1C(=O)[C@@]2(c3cc(C#CCNC(N)=O)ccc31)[C@H](C(=O)N1CCc3cc(OC)c(OC)cc3C1)[C@H]1C(=O)O[C@H](c3ccccc3)[C@H](c3ccccc3)N1[C@@H]2c1ccccc1OCCO | 0.573 | 0.376 | 0.479 | 0.576 | -0.529 | -1.2 | 1.72 (inactive) | -0.502 | -0.98 | -0.286 (inactive)
20 | CCOC(=O)C[C@H]1[C@H](OC(=O)Cc2ccc3c(c2)OCO3)[C@@H](NC(=O)CC(C)C)c2cc(OCCCO)ccc2N1C(=O)Cc1ccc(OC)cc1 | 0.777 | 0.413 | 1.63 | -0.322 | 0.791 | 3.73 | 0.31 (inactive) | 0.139 | -0.19 | -0.581 (inactive)
21 | C=C[C@@H](OC)[C@H](OC(=O)Nc1ccc(SC)cc1)c1ccc(O)c(F)c1 | -0.247 | -0.19 | -0.419 | -1.4 | -0.515 | -2.52 | 1.47 (inactive) | -0.362 | -0.317 | -0.637 (inactive)
22 | CC(C)C(CO)N1C(=O)[C@@H]2C3C(=O)OCCC/C=C\[C@H]3OC23C=CCN(C(C)(C)C)C(=O)[C@@H]13 (stereo not given in full) | -0.444 | -0.496 | -0.972 | 0.724 | 0.851 | -0.3 | 0.306 (inactive) | 0.0508 | -0.351 | -0.265 (inactive)
23 | CC(C)C(=C=CC[C@H](O)c1ccc(OCCO)cc1)C[C@H](O)c1ccccn1 | 1.84 | -0.245 | 1.34 | -1.86 | -0.121 | 0.421 | -0.0235 (inactive) | -0.479 | -0.5 | 1.15 (inactive)
24 | CCCCN1CC=CC23O[C@@H]4/C=C\CCC(C)OC(=O)C4[C@H]2C(=O)N(C(CO)C(C)C)[C@@H]3C1=O (stereo not given in full) | 0.0282 | -0.21 | 0.519 | 1.61 | -0.773 | -0.403 | -1.27 (inactive) | 0.0795 | -0.676 | -0.0227 (inactive)
25 | CN1C(=O)C2C=CC(C(O)c3ccc(F)cc3)N(Nc3ccccc3)C2C1=O (stereo not given) | -0.434 | -1.02 | -0.613 | -1.82 | 0.196 | -1.81 | -0.8 (inactive) | 0.663 | 0.431 | -0.369 (inactive)
26 | COc1ccc(C#Cc2ccc3c(c2)[C@]2(C(=O)N3)[C@H](c3ccc(O)cc3)N3[C@H](c4ccccc4)[C@H](c4ccccc4)OC(=O)[C@H]3[C@@H]2C(=O)O)cc1 | -0.884 | 0.943 | 0.127 | -2.24 | -2.2 | -3.68 | -0.742 (inactive) | -0.28 | -0.361 | 0.344 (inactive)
27 | C=CCN1C(=O)[C@@]2(CCS(=O)(=O)c3ccccc3)N=C(c3ccc(OCCCO)cc3)O[C@H]2c2ccccc21 | 0.0843 | 0.473 | 0.684 | -0.786 | -2.05 | -0.692 | 1.79 (inactive) | -0.995 | 0.0237 | -0.812 (inactive)
28 | Cc1ccc(S[C@]2(C(=O)O)CC(=O)N(C3Cc4ccccc4C3)[C@@H]2c2ccc(CO)cc2)cc1 | -0.197 | 0.729 | -0.574 | -0.428 | -2.56 | 0.125 | -0.58 (inactive) | 0.522 | 0.353 | -0.831 (inactive)
29 | COc1ccc([Si](C)(C)[C@@H]2[C@@H](CCO)O[C@]3(C(=O)N(Cc4ccc(N5CCCCC5=O)cc4)c4ccccc43)[C@H]2C)cc1 | 0.108 | -0.686 | -0.347 | -2.8 | -3.05 | 0.714 | 1.25 (inactive) | 0.88 | 0.572 | -1.78 (inactive)
30 | COCCOC(=O)N1C(=O)[C@@]2(c3cc(C#CC4(O)CCCCCC4)ccc31)[C@H](c1ccc(O)cc1)N1[C@H](c3ccccc3)[C@H](c3ccccc3)OC(=O)[C@H]1[C@@H]2C(=O)NC[C@H](O)c1ccccc1 | 0.121 | 0.266 | -0.31 | -1.49 | -3.49 | -2.3 | -1.27 (inactive) | -1.15 | -0.715 | 0.0025 (inactive)
